Structures are written as SMILES. Inconclusive results are not listed. A call without a number means that no potency is given here. Active and inactive are the calls of the source. The call rests on the fitted dose curve; in most records, active means well fitted inhibition curve with a large enough effect; inconclusive means small, poorly fitted or top-dose-only effect; inactive means flat fitted curve, though single readings scatter.
Potency means the concentration at half of the fitted maximal effect.

This assay can be described thus: qHTS for Inhibitors of Plasmodium falciparum (HB3) proliferation (AID 504318). Further: nearly all actives have a fitted effect of over 60% in size. The conditions noted are these: P. falciparum HB3 in erythrocytes, SYBR Green DNA, 72 h; series mostly up to 7.21 µM. The method in brief: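 Erythrocytes infected with P. falciparum line (0.3% parasitemia, 2.5% hematocrit final) incubated with compounds 72 h at 37 °C, 5% CO2; SYBR Green lysis buffer added, fluorescence read next day. Normalized to 0.29 uM artemisinin and DMSO.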
A general note: qHTS replaces the single test concentration by a dilution series.
Take `CC(Nc1oc(-c2ccccc2)nc1-c1cccc2ccccc12)c1ccccc1` (stereo unspecified): the Potency entry is “inactive”. Turning to `CC1=CC[C@@H](COc2ccccc2)O[C@@]2(C1)C(=O)N(Cc1ccccc1C(F)(F)F)c1cccc(Br)c12`, the Potency is 1690 nM (active). The figure for `COC(=O)c1ccc(CN2C(=O)[C@@]3(CC(C)=CC[C@@H](COc4ccccc4)O3)c3c(Br)cccc32)cc1` is 1510 nM (active).

`COC1=C(C(=O)c2ccccc2)C(=O)[C@@]2(CC=C(C)C)C[C@@H]([S+](=O)([O-])c3ccccc3)C(C)(C)[C@@]1(CC=C(C)C)C2=O`: the Potency is 1900 nM (active). Take `C[C@@H]1CC[C@H]2C(=O)N(Cc3ccc(Cl)cc3)C[C@@H](O)CN2[C@@H]1c1ccc(Br)cc1`: the Potency result was “inactive”. Regarding `FC(F)(F)c1cc(NC(=S)Nc2ccc3ccccc3c2)cc(C(F)(F)F)c1`, the Potency is 2130 nM (active). The entry for `COC(=O)C1=C(C)N(Cc2ccccc2)C(=NCC2CC2)NC1c1ccc(Br)cc1` (stereo unspecified) is “inactive”; for `O=C1N(Cc2ccc(F)cc2)c2ccccc2[C@@]12O[C@H](COc1ccccc1)CC1CCCC12` (stereo partly specified) it is “inactive”; for `CC(C)(C)Nc1oc(-c2ccccc2)nc1C=Cc1ccccc1` it is 1690 nM (active). The figure for `COC(=O)C1=C(C(=O)OC)[C@@H]2N(Cc3ccccc3)c3ccccc3[C@@]23CCC(=O)N(CC2CC2)C3=N1` is 3290 nM (active); for `C[C@H]1C[C@@H](C)O[C@@]2(C1)C(=O)N(Cc1ccc(F)cc1)c1ccccc12` it is “inactive”. The entry for `COC(=O)C1=C[C@H]([C@@H](C)[C@H](OC)c2ccccc2Br)[C@H]2c3ccccc3O[C@@H]12` is “inactive”. As to `COC(=O)CC1c2ccccc2C=C(C=Cc2ccc3c(c2)OCO3)N1C(=O)OC` (stereo unspecified), the Potency was 1690 nM (active). The result for `C[C@@H]1CC[C@H]2C(=O)O[C@@H](COc3ccc(C(C)(C)C)cc3)CN2[C@@H]1c1ccc(Br)cc1` reads 1690 nM (active); that for `CCN1C(N(C)CCc2c[nH]c3ccccc23)=NC(c2cccc(C(F)(F)F)c2)C(C(=O)OC)=C1C` (stereo unspecified), “inactive”.

As to `COc1cc2c(c(OC)c1OC)C(c1ccccc1)(c1ccccc1)CC2NC(=O)C(F)(F)F` (stereo unspecified), the Potency was 2390 nM (active). `COC(=O)C1=C(C)N(Cc2ccccc2)C(=O)NC1CCc1ccccc1` (stereo unspecified): the Potency entry is “inactive”.

Regarding `COc1ccc2c(c1)C[C@@H](C)O[C@]21C(=O)Nc2ccccc21`, the Potency result is “inactive”. The entry for `CCN1C(=NCCc2c[nH]c3ccccc23)NC(c2cccc(F)c2)C(C(=O)OC)=C1C` (stereo unspecified) is “inactive”; for `CCN(CC)CCCN1C(=O)C2=C(C1=O)C1N(C)c3ccccc3[C@@]13C[C@@H](CO)N(C(=O)CCC(=O)OC)C3=N2` (stereo partly specified) it is “inactive”; for `C#CCN1C(=O)[C@]2(O[C@H](COc3ccccc3)CC3=CCCC32)c2c(Br)cccc21` (stereo partly specified) it is “inactive”.

Consider `COC(=O)C1=C(C)N(Cc2ccccc2)C(=NCc2ccc(OC)cc2)NC1c1cccc(F)c1` (stereo unspecified), for which the Potency entry was “inactive”. As to `C[C@H]1CC[C@H]2C(=O)O[C@H](COc3ccc(C(C)(C)C)cc3)CN2[C@H]1c1ccc(Br)cc1`, the Potency is 3290 nM (active). The result for `CC(C)(C)OC(=O)C1=NOC2(C=CC(=O)C=C2)C1` reads “inactive”; that for `COC(=O)C1=C(C(=O)OC)[C@@H]2N(C)c3ccccc3[C@@]23C[C@@H](C(=O)OC)N(C(=O)NC2CCCC2)C3=N1`, “inactive”. For `CC(=O)OC[C@H]1O[C@@H](ON=C(C)CCC(=O)OC[C@H]2O[C@H](C#Cc3ccccc3)C=C[C@H]2Oc2ccc(C)cc2)[C@H](OC(C)=O)[C@@H](OC(C)=O)[C@H]1OC(C)=O`, the Potency result was “inactive”. The result for `COC(=O)C1=C(C(=O)OC)[C@@H]2N(C)c3ccccc3[C@@]23C[C@@H](CO)N(C(=O)NC2CCCC2)C3=N1` reads 1900 nM (active); that for `COC(=O)C1=C(C)N(Cc2ccccc2)C(=S)NC1c1cccc(C(F)(F)F)c1` (stereo unspecified), “inactive”. `C=CCN=C1NC(c2cccc(C(F)(F)F)c2)C(C(=O)OC)=C(C)N1CC` (stereo unspecified): the Potency result is “inactive”. The entry for `COC(=O)C1=C(C)N(CC2CC2)C(N(C)Cc2ccc(OC)cc2)=NC1c1ccccc1` (stereo unspecified) is “inactive”; for `C=CCN=C1N[C@H](c2ccc(Br)cc2)C(C(=O)OC)=C(C)N1Cc1ccccc1` it is “inactive”. The result for `CCN1C(=S)NC(c2cccs2)C(C(=O)OC)=C1C` (stereo unspecified) reads “inactive”; that for `CC(C)=CCCC(C)=CCN1C(=O)[C@]2(O[C@H](COc3ccccc3)CC3=CCCC32)c2c(Br)cccc21` (stereo partly specified), 1690 nM (active).

As for `CCN1C(=NCc2cccc(C(F)(F)F)c2)NC(c2ccccc2)C(C(=O)OC)=C1C` (stereo unspecified), the Potency result was “inactive”.

As to `CC(C)=CCN1C(=O)[C@]2(O[C@H](COc3ccccc3)CC3=C2CCC3)c2ccccc21`, the Potency was 1690 nM (active).

Turning to `COC(=O)C1=C(C)N(Cc2ccccc2)C(=NCCc2c[nH]c3ccccc23)NC1c1cccc(F)c1` (stereo unspecified), the Potency result was “inactive”.
